Compound activity (PubChem BioAssay)
MCF10A rerep – A quantitative high throughput screen for small molecules that induce DNA re-replication in MCF 10a normal breast cells; AID 624296, 2012; Potency, µM (titrated, usually from 46.1 µM), for the others: at the top dose activity, positive = re-replication, most hits filed as activators; MCF 10A DNA re-replication, Hoechst nuclear intensity, 48 h; 2.9% of 350,000 active; note: potency is the fitted concentration of half-maximal effect; % of control where 0% means no effect; nearly all actives have a fitted effect of over 50% in size
KB-3-1 tox – qHTS assay for MDR1-selective chemotherapeutics: Primary screen using the parental adenocarcinoma cell KB-3-1 | KB-3-1 viability, CellTiter-Glo ATP luminescence, 72 h | Potency, µM (series often up to 46.1 µM), most hits filed as cytotoxic | 1.4% of 400,000 active | AID 1347075, 2019; note: potency is the fitted concentration of half-maximal effect; % is set by controls: 0 for no effect and ±100 for the full control effect; nearly all actives have a fitted effect of over 60% in size
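Cytotoxicity measured as CellTiter-Glo luminescence after 72 h at 37 C. Compound titrations were pinned onto drug-naive KB-3-1 parental adenocarcinoma cells grown in DMEM with 10% FBS, and normalized data fitted to concentration-response curves.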
KB-V1 cytotox – qHTS assay for MDR1-selective chemotherapeutics: Primary screen using the drug-selected MDR subline cells KB-V1. Potency, µM (highest dose often 46.1 µM), usual class: cytotoxic. KB-V1 MDR cells viability, CellTiter-Glo, 72 h. 3.4% of 400,000 active; note: potency is the fitted concentration of half-maximal effect; % is set by controls: 0 for no effect and ±100 for the full control effect; nearly all actives have a fitted effect of over 60% in size
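Drug-selected KB-V1 cells, grown in DMEM lacking phenol red with 10% FBS, receive compound titrations; after three days at 37 degrees C, surviving cell ATP is quantified by CellTiter-Glo luminescence and responses normalized and curve-fitted.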
SW480 rereplic – A quantitative high throughput screen for small molecules that induce DNA re-replication in SW480 colon adenocarcinoma cells. SW480 DNA re-replication, Hoechst DNA content imaging, 48 h. Potency, µM (doses to about 46.1 µM), for inactives: at the top dose re-replication activation, hits mostly activators. 1.8% of 340,000 active; note: potency is the fitted concentration of half-maximal effect; % of control where 0% means no effect; nearly all actives have a fitted effect of over 55% in size
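Per well, 250 cells were exposed to pinned compound for 48 hr. Nuclear DNA was visualised with Hoechst (40 min, 37 C) and total object intensity recorded by fluorescence scanning.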
IL1B secr inh – qHTS for Inhibitors of Inflammasome Signaling: IL-1-beta AlphaLISA Primary Screen; THP-1 LPS/ATP IL-1B secretion, AlphaLISA, 16 h; active compounds read low; activity change, % at 57.5 µM; 4.7% of 360,000 active; in the data active = activity change below about -50%; inconclusive = mostly about -30% to -49%; note: % is set by controls: 0 for no effect and ±100 for the full control effect
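Secreted IL-1B measured by AlphaLISA bead assay after 16 h compound exposure of THP-1 cells; compounds (final up to 57.5 uM) added 1 h before LPS (250 ng/mL) and ATP (1.25 mM) stimulation; lower signal means less secretion.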
The depositor's hits bear a star; i = inactive; ? = inconclusive; . = no result given; ! = not confirmed by another sample; [ ] = another dose, or the depositor's remark. A selection: hits, their analogues and other compounds. The true share with any hit is near 9.9%. Unless noted, calls come from the whole dose curve; as a rule, active = well fitted curve in the direction sought with a large enough effect; inconclusive = small, poorly fitted or top-dose-only effect, or another doubt; inactive = no such curve, though single readings can be large; an effect the other way counts as inactive or inconclusive.

SMILES | MCF10A rerep | KB-3-1 tox | KB-V1 cytotox | SW480 rereplic | IL1B secr inh
COC(=O)c1ccc(CN2CCc3ccc(NC(=O)c4ccncc4)cc3C2)cc1 | ? | ? | 13µM* | -4% | -11
O=C(NC1CCCCCCC1)C1c2ccccc2C(=O)N1Cc1cccs1 (stereo unspecified) | -2% | i | i | 22% | -5
Cc1ccc(C(=O)O)cc1-c1ccc(/C=C2/NC(=O)N(c3ccccc3)C2=O)o1 | 13µM* | i | i | ? | 19
CCN1CCN(C(=O)C(C)Nc2ccc(OC)cc2OC)CC1 (stereo unspecified) | -26% | i | ? | -5% | 18
CCC(=O)N1CCc2cc(S(=O)(=O)NC(Cc3ccccc3)C(=O)Nc3ccc(Cl)cc3)ccc21 (stereo unspecified) | . | i | i | . | .
COc1ccc(C(=O)NCc2c(C)nn(Cc3ccccc3)c2C)cc1S(=O)(=O)N1CCOCC1 | 15µM* | 6.5µM* | i | ? | -10
O=C(/C=C/c1ccc(Cl)cc1)NCCSc1ccccc1 | 2% | i | ? | -9% | -8
CC(C)CC1Nc2ncnc(N3CCN(c4ccccn4)CC3)c2N(Cc2ccc(Cl)cc2)C1=O (stereo unspecified) | 81% | ? | 23µM*! | 13% | -70*!
COc1ccc(CCn2c(-c3ccco3)nc3ccccc3c2=O)cc1OC | ? | i | ? | 9% | -54*
O=C(CN1CCc2cc3c(cc2C1)OCCCO3)Nc1c(F)cccc1F | 18% | i | i | ? | -11
O=P(O)(O)c1cc(-c2ccccc2)oc1-c1ccccc1 | 3% | i | i | -5% | -26
COc1ccc(CNC(=O)C/C(C)=N/NC(=O)c2ccc(OC)cc2OC)cc1 | -2% | i | i | 1% | -55*
C=CCN(C(=O)CN1CCCCC1)c1nc(-c2ccccc2)cs1 | ? | i | i | -6% | -13
CCC(CC)NCC(O)COc1ccc(Br)cc1 (stereo unspecified) | 0% | i | ? | -2% | -52*
O=C1NC2(CCCCCC2)C(=O)N1Cc1ccccc1Cl | 3% | i | i | 3% | 16
COc1ccc(C)cc1-n1c(C)cc(C=O)c1C | -2% | i | i | 10% | 1
CN(C)CCCN(C(=O)c1ccc(S(=O)(=O)N2CCCC2)cc1)c1nc2c(F)cc(F)cc2s1 | -4% | i | i | -419% | -6
O=C(C1CCCN(S(=O)(=O)c2ccccc2[N+](=O)[O-])C1)N1CCCC1 (stereo unspecified) | -7% | i | 12µM* | -1% | -1
CCn1c(/C=C/c2ccccc2)nc2ccccc2c1=O | 5% | ? | ? | -15% | -23
CC(C#N)(NC(=O)CN1CCN(S(=O)(=O)c2cccc(F)c2)CC1)C1CC1 (stereo unspecified) | . | i | i | . | -11
O=C1c2ccccc2-c2cccnc21 | -2% | i | i | -10% | 10
CCN(Cc1ccccc1)Cc1c(O)ccc2c(=O)c(-c3ccccc3OC)c(C(F)(F)F)oc12 | . | i | i | . | .
C/C=C(/C)C(=O)O[C@@H]1c2c(ccc3ccc(=O)oc23)O[C@@H]1C(C)(C)OC(=O)/C(C)=C\C | ? | ? | 6.5µM* | 10%[9.22 µM] | -11
CCc1nc2ccccc2c(C(=O)OCC(=O)Nc2cccc(S(=O)(=O)NC3=NCCCCC3)c2)c1C | ? | ? | i | ? | -84*
COc1cccc(NC(=O)Nc2ccc3nsnc3c2)c1 | 6% | i | ? | -1% | -56*
SMILES | MCF10A rerep | KB-3-1 tox | KB-V1 cytotox | SW480 rereplic | IL1B secr inh
O=C(Nc1cc(SCCO)cc([N+](=O)[O-])c1)c1ccc(Br)o1 | 17% | ? | 21µM* | -6% | -16
CC(=O)Nc1cccn(Cc2c(Cl)cccc2Cl)c1=O | ? | i | i | -2% | 55
N#CC1=C(N)Oc2n[nH]c(-c3cccs3)c2C1c1ccncc1 (stereo unspecified) | -3% | i | i | -2% | -10
Cc1cccc(Oc2ccccc2NC(=O)CSCC(=O)Nc2cc(C)on2)c1 | 19% | ? | 7.3µM* | -3% | 3
Cc1cc(O)c(NC(=O)c2cc([N+](=O)[O-])ccc2Cl)cc1C | ? | ? | i | ? | -84*
CCNC(=O)C1CCCN1S(=O)(=O)c1ccc(C)cc1 (stereo unspecified) | 21µM* | i | i | 0% | 0
O=C(c1cc2ccccc2o1)N1CCN(CCOc2ccccc2)CC1 | 0% | i | i | 0% | -11
CCS(=O)(=O)c1ccc(C(=O)Nc2ccccc2OC)c(Cl)c1Cl | 4% | i | i | -6% | -60*
Cc1ccccc1-n1c(C)cc(/C=C2/C(=N)N3C(c4ccccc4)=CSC3=NC2=O)c1C | ? | ? | ? | 14µM* | -6
Cc1ccccc1S(=O)(=O)N1C[C@H]2CON(C)[C@H]2C[C@H]1c1cccc(Oc2ccccc2)c1 | ? | i | i | 8.2µM* | 34
CC(NC(=O)[C@H](Cc1c[nH]c2ccccc12)NC(=O)[C@@H]1Cc2ccccc2CN1)c1ccccc1 (stereo partly specified) | 13% | i | i | 0% | -17
CC(Oc1cccc(Cl)c1)C(=O)Nc1cc(Cl)ccc1N1CCOCC1 (stereo unspecified) | ? | i | ? | 9.2µM* | -14
CCOc1cc(C)c(C(C)C)cc1S(=O)(=O)NCc1ccccn1 | 9% | i | 9.2µM* | 1% | -4
CCN(c1ccccc1)S(=O)(=O)c1ccc(Cl)c(NC(=O)CNCc2ccccc2OC)c1 | 16µM* | . | . | ? | -14
CSc1ccc(CN(C)C(=O)c2ccc(S(=O)(=O)Nc3ccccc3)cc2)cc1 | 25% | i | ? | 2% | -50*
O=C(COC(=O)Cc1ccc(Cl)cc1)Nc1c(F)cccc1F | -1% | i | i | -16% | -1
O=C(c1ccc(N2CCN(C(=O)c3cccc(F)c3)CC2)cc1)c1cccc(F)c1 | ? | i | 4.1µM* | 6% | ?
CCc1cc(C(=O)c2ccc(OC)cc2)c(NC(=O)CCC(=O)O)s1 | 8% | i | i | -2% | 6
Nc1c(C(=O)NCCN2CCOCC2)c2nc3ccccc3nc2n1-c1ccccc1 | 1% | i | ? | 1% | -52*
O=C(COC(=O)c1ccc2c(c1)C(=O)N(c1cccc3ncccc13)C2=O)c1ccc(Cl)cc1 | 6.5µM* | i | i | ? | 11
